Laboratory results published in the supplement of paper PMC3334620.
Whole data set: some 33,000 sequences, median “E-score (-0.5 to 0.5)” near -0.015, cut for the highest 2% near 0.3. Many of the other results were omitted from the sample, so the highest values are more common in it than they were.

Each sequence was assayed against T1, Abf1 (UniProt P14164) (assay: PBM E-score (8-mer binding enrichment) (E-score (-0.5 to 0.5)); higher = stronger / more preferred TF binding). Conditions: protein concentration: 200 nM; construct: GST-full length.
T1 sequence: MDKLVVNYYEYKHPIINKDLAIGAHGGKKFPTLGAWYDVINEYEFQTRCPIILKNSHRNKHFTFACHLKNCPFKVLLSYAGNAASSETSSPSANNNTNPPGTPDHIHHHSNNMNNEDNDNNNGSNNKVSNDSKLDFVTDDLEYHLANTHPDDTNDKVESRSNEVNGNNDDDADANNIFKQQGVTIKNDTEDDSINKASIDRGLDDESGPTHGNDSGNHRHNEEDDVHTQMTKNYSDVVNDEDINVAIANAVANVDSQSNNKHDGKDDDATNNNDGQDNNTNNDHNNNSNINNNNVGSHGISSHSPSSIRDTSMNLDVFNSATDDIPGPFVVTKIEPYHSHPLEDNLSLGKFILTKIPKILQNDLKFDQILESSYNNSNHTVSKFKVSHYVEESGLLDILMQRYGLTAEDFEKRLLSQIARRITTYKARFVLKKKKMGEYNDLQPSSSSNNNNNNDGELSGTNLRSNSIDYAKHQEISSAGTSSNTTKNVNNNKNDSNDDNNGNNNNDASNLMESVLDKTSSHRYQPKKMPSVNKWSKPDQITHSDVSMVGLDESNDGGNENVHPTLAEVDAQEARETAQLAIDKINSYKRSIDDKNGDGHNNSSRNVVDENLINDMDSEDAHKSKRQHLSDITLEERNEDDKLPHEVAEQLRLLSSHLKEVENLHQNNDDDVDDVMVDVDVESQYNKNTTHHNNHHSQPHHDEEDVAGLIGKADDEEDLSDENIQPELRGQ
Protocol: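 Universal 'all 10-mer' protein binding microarrays (Agilent AMADID 015681) probed with GST-tagged S. cerevisiae TFs (full-length or DBD) made by in vitro transcription/translation (PURExpress), about 100-200 nM. Bound TF was detected with fluorescent anti-GST. Each ungapped 8-mer (which stands for itself and its reverse complement) is scored by the PBM enrichment score (E-score), a modified Wilcoxon-Mann-Whitney statistic from -0.5 to +0.5, computed with the Universal PBM Analysis Suite. Scale: above 0.35 generally sequence-specific binding.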

Sequence | PBM E-score
GCGTCATA | 0.138
CGACATCG | 0.301
AGGTCGAT | 0.132
CACGCTCC | -0.00778
GAGTTGTA | 0.0502
ATCACGCA | 0.272
CCAGTGAG | -0.251
AGTGATGC | 0.319
TCCGACCA | -0.143
ACTCTGAT | 0.043
CGGAGTCA | -0.111
AGTTATAT | 0.16
CAGCTTGA | -0.141
ACGGCGAA | 0.343
ATATGATA | 0.316
ACGACTCG | 0.144
GACGACGC | 0.3
GGTCGTAA | 0.104
CAATCTAC | -0.0654
ATATGTCA | 0.289
GATCGCCA | 0.165
AGGGCGCC | -0.0691
CACGGTTC | 0.154
GGCTCTCA | -0.224

Sequence | PBM E-score
ACCCGAGT | -0.152
GCCAGGCA | -0.186
GCTTACGA | -0.071
AGTTAACT | -0.0757
CCCCAACG | -0.0545
GGTACGTA | 0.0572
GATCAACC | 0.005
GTCGTTTA | 0.298
CGAGTGAG | -0.011
TGTGACAA | 0.221
AGGACGAA | 0.147
AATACTTC | -0.0521
CGCCAGAA | -0.0306
GATCGTAC | 0.151
GATGGAGA | -0.00795
ACGTGATC | 0.261
AATGCTCC | -0.223
CCCCATCA | -0.235
AACGAACA | 0.215
ATACAACA | 0.0798
GGATATAA | 0.298
AGACGGCC | -0.0278
GCACGACA | 0.338
ATCGTCGG | 0.218

Sequence | PBM E-score
GAGTGAGA | 0.0215
CAATCACC | 0.0554
ATTATCAA | 0.193
TAATGCCA | -0.0319
ACAGGGGC | -0.194
ATGATTGG | -0.094
ACGATACG | 0.334
ATAATAGC | 0.0936
TCCGACGA | 0.392
CTCGTTGA | 0.0588
CAGTGATC | 0.366
AGCGCCAG | -0.0266
AAATGGAG | 0.0525
AGGTATGC | 0.0905
AAGCGGGC | -0.381
CGTTACAC | 0.298
CATATAAC | 0.155
GGACGTCA | 0.0888
CAACCTAG | -0.0549
CTCATTTC | 0.0189
CACGGTGC | 0.0971
ATTTTTGC | 0.113
ACGTGACC | 0.0122
AGCCAGAG | -0.0331

Sequence | PBM E-score
AACGACGT | 0.19
CACCAATG | 0.0285
CGTACGCA | 0.217
CCACCAGC | 0.0706
GTGATGTA | 0.399
TCGTCTAA | 0.298
TCGTACCA | 0.322
AACGACGC | 0.0599
GTGATCAC | 0.386
GATTCGTA | 0.262
ATACGGTG | 0.297
AAACGACA | 0.321
ATCTATTC | 0.114
TCTCTGCA | 0.0379
CGGTGACC | 0.0798
GTGATCTA | 0.407
ATTAAGTA | 0.133
ACAACGCC | 0.13
ACCACTAA | -0.0853
GAAACGAC | 0.153
GACGATGC | 0.231
ATGATGCA | 0.309
